Assay results: the supplement of paper PMC10849652
Targets with a hit are over-represented here; the source holds about 7,900 in all. About 0.6% of all pairs of compound and target were hits. A number with no mark means an inactive call.

What follows are targets tested with C[C@H](C1=CC=C(C=C1)C(=O)NC2=C3C=CNC3=NC=C2)N (assay: log2 fold change, soluble protein after heating vs DMSO (PISA); higher = thermal stabilisation; K562 cells, 10 uM, 30 min; active = over 0.2 and 3.5 SD of the protein, either way, in both replicates (recomputed)).
Outline: (§1)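 Quantification of soluble protein used TMTpro 16plex LC-MS/MS, with channel sums equalised. Samples were the supernatant after 21,000xg for 90 min of pooled aliquots from K562 cells (2×10^6 cells/mL) treated with 10 μM compound for 30 min, heated for 3 min over 48°C-58°C, and extracted in PBS with 0.5% NP-40 at 4°C. Values, from duplicates, describe thermal stability against control samples on a log2 fold-change scale.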

Sequence of UniProt Q92828 (Q92828 whole entry, looked up): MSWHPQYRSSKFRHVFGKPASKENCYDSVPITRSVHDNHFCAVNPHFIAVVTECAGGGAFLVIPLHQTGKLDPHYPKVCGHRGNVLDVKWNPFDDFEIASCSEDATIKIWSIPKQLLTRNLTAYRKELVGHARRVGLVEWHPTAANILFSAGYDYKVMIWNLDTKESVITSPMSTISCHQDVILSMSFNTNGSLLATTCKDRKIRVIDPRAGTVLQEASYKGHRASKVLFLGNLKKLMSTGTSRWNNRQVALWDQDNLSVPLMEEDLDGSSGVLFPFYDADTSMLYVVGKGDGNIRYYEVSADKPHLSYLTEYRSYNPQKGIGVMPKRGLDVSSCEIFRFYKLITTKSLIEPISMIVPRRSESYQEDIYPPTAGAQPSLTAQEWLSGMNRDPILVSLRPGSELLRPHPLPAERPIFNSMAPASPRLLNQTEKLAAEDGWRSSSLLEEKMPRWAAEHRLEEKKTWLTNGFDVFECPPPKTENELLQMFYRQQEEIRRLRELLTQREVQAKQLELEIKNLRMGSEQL
Sequence of UniProt Q8N4S0 (Q8N4S0 whole entry, looked up): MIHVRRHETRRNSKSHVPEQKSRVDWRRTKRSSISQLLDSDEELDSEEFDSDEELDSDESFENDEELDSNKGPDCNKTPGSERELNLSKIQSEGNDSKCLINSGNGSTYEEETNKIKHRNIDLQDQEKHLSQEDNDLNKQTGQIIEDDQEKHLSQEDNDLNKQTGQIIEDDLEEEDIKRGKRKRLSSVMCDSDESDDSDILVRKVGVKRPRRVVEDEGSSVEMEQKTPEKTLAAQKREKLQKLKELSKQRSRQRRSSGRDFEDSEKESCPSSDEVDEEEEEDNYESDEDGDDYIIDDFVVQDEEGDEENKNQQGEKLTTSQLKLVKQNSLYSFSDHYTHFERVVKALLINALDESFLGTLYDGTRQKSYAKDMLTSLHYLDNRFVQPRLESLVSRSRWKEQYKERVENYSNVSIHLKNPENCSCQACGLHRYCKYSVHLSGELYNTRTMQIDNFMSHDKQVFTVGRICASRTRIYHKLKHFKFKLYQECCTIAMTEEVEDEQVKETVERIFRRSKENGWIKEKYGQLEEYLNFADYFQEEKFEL
Sequence of UniProt Q9UBY8 (Q9UBY8 whole entry, looked up): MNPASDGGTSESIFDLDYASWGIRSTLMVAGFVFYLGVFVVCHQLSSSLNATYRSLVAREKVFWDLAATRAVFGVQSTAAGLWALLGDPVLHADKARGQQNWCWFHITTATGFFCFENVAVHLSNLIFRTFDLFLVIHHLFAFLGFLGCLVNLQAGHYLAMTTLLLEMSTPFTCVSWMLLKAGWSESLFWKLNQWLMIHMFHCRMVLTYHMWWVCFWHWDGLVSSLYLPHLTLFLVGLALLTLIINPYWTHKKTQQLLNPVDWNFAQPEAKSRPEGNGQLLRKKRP
Sequence of UniProt P33552 (P33552 whole entry, looked up): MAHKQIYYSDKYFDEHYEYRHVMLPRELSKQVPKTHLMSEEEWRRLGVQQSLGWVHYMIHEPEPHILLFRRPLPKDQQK
Sequence of UniProt A8MTT3 (A8MTT3 whole entry, looked up): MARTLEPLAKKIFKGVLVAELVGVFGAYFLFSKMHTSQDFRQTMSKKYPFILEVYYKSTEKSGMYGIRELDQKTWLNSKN
Sequence of UniProt Q14677 (Q14677 whole entry, looked up): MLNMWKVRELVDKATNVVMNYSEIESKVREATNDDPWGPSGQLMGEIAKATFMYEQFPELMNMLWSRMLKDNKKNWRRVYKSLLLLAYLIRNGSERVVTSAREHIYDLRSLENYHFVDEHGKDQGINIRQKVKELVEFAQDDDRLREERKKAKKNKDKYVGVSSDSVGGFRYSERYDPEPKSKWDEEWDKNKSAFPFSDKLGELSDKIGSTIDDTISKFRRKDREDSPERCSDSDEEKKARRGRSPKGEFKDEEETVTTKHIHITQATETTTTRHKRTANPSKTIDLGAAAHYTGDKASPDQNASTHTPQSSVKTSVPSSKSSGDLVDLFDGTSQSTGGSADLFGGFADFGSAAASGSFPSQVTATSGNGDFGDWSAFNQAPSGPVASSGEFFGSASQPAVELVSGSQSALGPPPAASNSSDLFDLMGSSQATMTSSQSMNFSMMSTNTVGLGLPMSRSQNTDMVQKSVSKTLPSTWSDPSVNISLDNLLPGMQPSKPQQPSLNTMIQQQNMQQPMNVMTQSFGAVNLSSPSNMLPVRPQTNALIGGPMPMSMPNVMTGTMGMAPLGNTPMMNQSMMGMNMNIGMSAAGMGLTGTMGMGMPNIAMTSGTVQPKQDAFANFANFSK
Sequence of UniProt Q9UHN6 (Q9UHN6 whole entry, looked up): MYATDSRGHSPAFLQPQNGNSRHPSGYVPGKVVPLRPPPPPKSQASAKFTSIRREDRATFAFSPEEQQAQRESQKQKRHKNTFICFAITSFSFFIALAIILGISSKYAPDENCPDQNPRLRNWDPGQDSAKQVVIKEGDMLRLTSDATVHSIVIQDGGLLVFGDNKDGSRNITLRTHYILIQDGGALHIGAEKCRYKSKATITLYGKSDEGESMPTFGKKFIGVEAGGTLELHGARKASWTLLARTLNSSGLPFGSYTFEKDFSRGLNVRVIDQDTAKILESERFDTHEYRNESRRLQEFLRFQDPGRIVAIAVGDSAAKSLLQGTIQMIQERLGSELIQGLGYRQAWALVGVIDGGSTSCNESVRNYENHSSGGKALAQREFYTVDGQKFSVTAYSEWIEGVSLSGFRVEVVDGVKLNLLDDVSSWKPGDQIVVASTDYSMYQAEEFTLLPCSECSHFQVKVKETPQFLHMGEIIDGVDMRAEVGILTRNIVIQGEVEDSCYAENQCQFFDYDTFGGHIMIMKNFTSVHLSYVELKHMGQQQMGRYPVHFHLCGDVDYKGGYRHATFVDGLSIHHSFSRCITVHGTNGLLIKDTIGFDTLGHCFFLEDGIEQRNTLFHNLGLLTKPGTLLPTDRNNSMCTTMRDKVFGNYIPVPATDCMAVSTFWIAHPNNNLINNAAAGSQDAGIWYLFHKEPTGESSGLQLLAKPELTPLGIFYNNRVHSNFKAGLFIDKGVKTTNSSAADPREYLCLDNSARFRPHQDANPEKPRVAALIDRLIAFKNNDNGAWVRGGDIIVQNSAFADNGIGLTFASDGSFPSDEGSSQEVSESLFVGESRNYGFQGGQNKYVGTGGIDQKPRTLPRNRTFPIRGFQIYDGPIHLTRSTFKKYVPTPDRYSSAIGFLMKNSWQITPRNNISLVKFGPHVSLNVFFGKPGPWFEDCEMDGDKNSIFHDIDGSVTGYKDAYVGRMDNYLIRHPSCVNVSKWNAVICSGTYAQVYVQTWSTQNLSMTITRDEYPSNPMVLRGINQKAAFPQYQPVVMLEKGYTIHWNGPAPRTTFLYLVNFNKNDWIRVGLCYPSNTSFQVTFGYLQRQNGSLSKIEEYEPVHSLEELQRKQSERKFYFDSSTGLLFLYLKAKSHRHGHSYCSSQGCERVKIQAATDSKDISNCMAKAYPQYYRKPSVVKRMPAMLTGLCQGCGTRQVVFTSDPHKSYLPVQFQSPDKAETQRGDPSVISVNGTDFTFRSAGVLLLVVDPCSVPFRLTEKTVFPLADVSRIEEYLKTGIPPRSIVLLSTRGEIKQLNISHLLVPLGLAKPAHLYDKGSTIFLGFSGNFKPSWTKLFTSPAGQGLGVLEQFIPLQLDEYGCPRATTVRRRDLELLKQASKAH
Sequence of UniProt P51911 (P51911 whole entry, looked up): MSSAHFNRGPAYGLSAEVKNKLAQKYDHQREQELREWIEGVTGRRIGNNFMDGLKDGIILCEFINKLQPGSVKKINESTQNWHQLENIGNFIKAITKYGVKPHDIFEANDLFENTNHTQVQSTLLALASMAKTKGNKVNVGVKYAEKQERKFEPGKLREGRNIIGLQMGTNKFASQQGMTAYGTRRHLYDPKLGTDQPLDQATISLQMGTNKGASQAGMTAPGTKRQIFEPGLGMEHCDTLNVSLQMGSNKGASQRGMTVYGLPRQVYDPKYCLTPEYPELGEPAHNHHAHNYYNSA
Sequence of UniProt O95273 (O95273 whole entry, looked up): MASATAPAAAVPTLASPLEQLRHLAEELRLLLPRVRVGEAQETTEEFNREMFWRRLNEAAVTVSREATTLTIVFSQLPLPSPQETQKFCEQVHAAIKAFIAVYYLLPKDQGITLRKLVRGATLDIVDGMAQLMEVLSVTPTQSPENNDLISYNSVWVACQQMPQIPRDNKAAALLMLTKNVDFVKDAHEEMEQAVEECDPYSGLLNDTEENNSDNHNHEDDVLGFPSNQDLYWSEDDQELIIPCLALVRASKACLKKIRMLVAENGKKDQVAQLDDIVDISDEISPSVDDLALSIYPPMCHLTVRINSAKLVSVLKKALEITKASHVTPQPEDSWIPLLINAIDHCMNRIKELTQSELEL
Sequence of UniProt O60583 (O60583 whole entry, looked up): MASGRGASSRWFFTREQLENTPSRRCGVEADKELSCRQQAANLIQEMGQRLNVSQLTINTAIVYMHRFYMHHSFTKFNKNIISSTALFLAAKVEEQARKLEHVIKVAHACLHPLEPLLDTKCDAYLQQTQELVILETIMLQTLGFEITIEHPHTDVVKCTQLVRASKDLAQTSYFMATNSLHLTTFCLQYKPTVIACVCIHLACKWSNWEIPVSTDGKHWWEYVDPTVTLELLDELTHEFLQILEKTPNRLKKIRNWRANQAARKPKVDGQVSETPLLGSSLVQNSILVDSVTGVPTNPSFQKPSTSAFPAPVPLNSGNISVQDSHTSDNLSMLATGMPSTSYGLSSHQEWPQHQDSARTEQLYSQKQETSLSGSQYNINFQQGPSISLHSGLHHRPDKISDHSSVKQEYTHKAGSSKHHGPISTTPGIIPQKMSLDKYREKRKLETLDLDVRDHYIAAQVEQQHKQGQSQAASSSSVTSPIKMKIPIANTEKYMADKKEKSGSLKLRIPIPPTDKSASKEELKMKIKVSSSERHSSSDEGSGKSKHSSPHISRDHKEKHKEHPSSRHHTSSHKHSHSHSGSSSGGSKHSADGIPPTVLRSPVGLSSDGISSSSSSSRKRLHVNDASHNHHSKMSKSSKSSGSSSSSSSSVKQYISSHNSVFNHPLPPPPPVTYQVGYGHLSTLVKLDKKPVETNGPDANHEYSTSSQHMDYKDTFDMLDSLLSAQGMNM

| Target | log2 fold change |
| --- | --- |
| CCND3 (UniProt P30281) | 0.096 |
| CORO2A (UniProt Q92828) | 0.101 |
| CLINT1 (UniProt Q14677) | 0.005 |
| CLPTM1L (UniProt G5E9Z2) | 0.067 |
| CLCN5 isoform 2 (UniProt P51795) | -0.123 |
| CNN1 (UniProt P51911) | -0.121 |
| CNOT4 isoform 9 (UniProt O95628) | 0.484 (active) |
| CLASP2 (UniProt O75122) | 0.155 |
| CLN3 (UniProt Q13286) | 0.071 |
| CPNE5 (UniProt Q9HCH3) | 0.148 |
| CCDC82 (UniProt Q8N4S0) | 0.015 |
| CCNDBP1 (UniProt O95273) | 0.06 |
| CDC25B isoform 4 (UniProt P30305) | -0.057 |
| COMMD3-BMI1 (UniProt R4GMX3) | 0.019 |
| CREB3L2 (UniProt Q70SY1) | -0.26 |
| CEMIP2 (UniProt Q9UHN6) | 0.03 |
| CLN8 (UniProt Q9UBY8) | 0.161 |
| CDK2AP2 (UniProt O75956) | -0.015 |
| CRMP1 isoform 2 (UniProt Q14194) | 0.08 |
| CRTC3 (UniProt Q6UUV7) | 0.071 |

The targets below were run with C[C@H](Nc1ncnc2nc[nH]c12)c1cc2cccc(Cl)c2c(=O)n1-c1ccccc1 [duvelisib] in the same assay as above.
Outline: as §1

| Target | log2 fold change |
| --- | --- |
| CCND3 (UniProt P30281) | 0.014 |
| CORO2A (UniProt Q92828) | 0.061 |
| CLINT1 (UniProt Q14677) | -0.08 |
| CLCN5 isoform 2 (UniProt P51795) | 0.188 |
| CNOT4 isoform 9 (UniProt O95628) | -0.076 |
| CCNT2 (UniProt O60583) | -0.107 |
| CFAP47 (UniProt Q6ZTR5) | -0.027 |
| CLN3 (UniProt Q13286) | 0.096 |
| CCDC82 (UniProt Q8N4S0) | -0.223 |
| CCNDBP1 (UniProt O95273) | 0.016 |
| CEBPZOS (UniProt A8MTT3) | 0.055 |
| CEMIP2 (UniProt Q9UHN6) | 0.037 |
| CASK (UniProt O14936) | 0.049 |
| CLN8 (UniProt Q9UBY8) | 0.049 |
| CA1 (UniProt E5RIF9) | 0.055 |
| CASP7 isoform 3 (UniProt P55210) | -0.024 |
| CKS2 (UniProt P33552) | 0.01 |
| CRMP1 isoform 2 (UniProt Q14194) | 0.208 |

The targets below were run with Cc1cc(Nc2cc(CN3CCOCC3)c3nc(C)c(Cc4ccc(Cl)cc4F)n3n2)n[nH]1 [gandotinib] in the same assay as above.
Outline: as §1

| Target | log2 fold change |
| --- | --- |
| CCND3 (UniProt P30281) | -0.027 |
| CORO2A (UniProt Q92828) | 0.061 |
| CFAP58 (UniProt Q5T655) | -0.011 |
| CLPTM1L (UniProt G5E9Z2) | -0.382 |
| CLCN5 isoform 2 (UniProt P51795) | -0.083 |
| CNN1 (UniProt P51911) | -0.673 (active) |
| CNOT4 isoform 9 (UniProt O95628) | -0.059 |
| CCNT2 (UniProt O60583) | -0.065 |
| CCNDBP1 (UniProt O95273) | -0.066 |
| CDC25B isoform 4 (UniProt P30305) | 0.122 |
| COMMD3-BMI1 (UniProt R4GMX3) | -0.011 |
| CCDC187, A0A1W2PQX5 | -0.352 |
| CEBPZOS (UniProt A8MTT3) | -0.189 |
| CEMIP2 (UniProt Q9UHN6) | -0.129 |
| CLN8 (UniProt Q9UBY8) | -0.1 |
| CASP7 isoform 3 (UniProt P55210) | -0.155 |
| CKS2 (UniProt P33552) | -0.272 |
| CRMP1 isoform 2 (UniProt Q14194) | -0.132 |

Each target was assayed with Cc1cc(Nc2cc(N3CCN(C)CC3)nc(Sc3ccc(NC(=O)C4CC4)cc3)n2)n[nH]1 [tozasertib] in the same assay as above.
Outline: as §1

| Target | log2 fold change |
| --- | --- |
| CCND3 (UniProt P30281) | -0.058 |
| CORO2A (UniProt Q92828) | -0.028 |
| CLINT1 (UniProt Q14677) | 0.074 |
| CLPTM1L (UniProt G5E9Z2) | -0.049 |
| CLCN5 isoform 2 (UniProt P51795) | 0.122 |
| CNN1 (UniProt P51911) | -0.151 |
| CNOT4 isoform 9 (UniProt O95628) | -0.028 |
| CCNT2 (UniProt O60583) | -0.291 |
| CLN3 (UniProt Q13286) | -0.006 |
| CPNE5 (UniProt Q9HCH3) | 0.374 |
| CCDC82 (UniProt Q8N4S0) | -0.106 |
| CCNDBP1 (UniProt O95273) | 0.1 |
| COMMD3-BMI1 (UniProt R4GMX3) | -0.048 |
| CEBPZOS (UniProt A8MTT3) | -0.031 |
| CREB3L2 (UniProt Q70SY1) | -0.132 |
| CEMIP2 (UniProt Q9UHN6) | 0 |
| CLN8 (UniProt Q9UBY8) | -0.05 |
| CA1 (UniProt E5RIF9) | -0.153 |
| C5orf30 (UniProt Q96GV9) | -0.24 |
| CKS2 (UniProt P33552) | -0.094 |
| CRMP1 isoform 2 (UniProt Q14194) | -0.602 |
| CRTC3 (UniProt Q6UUV7) | -0.121 |
